Screening results as filed in PubChem.
A selection: hits, their analogues and other compounds. The true share with any hit is near 1.1%.
PrPC surface inh: reduces human prion protein on the cell surface | cell surface PrPC, TR-FRET read-out | P04156 | AID 720596 | 0.43% of 370,000 active | inhibition, % at 13.8 µM; in the data active means inhibition above about 24%; further: 0% = median of the test wells and 100% = reference compound wells
Yp Topo-I inh: blocks Yersinia pestis topoisomerase I activity; Y. pestis Topo-I cleavage product accumulation, plate reader; activity, % at 10 µM; 0.064% of 360,000 active; AID 504884; in the data active means activity above about 50%, passing the limit was not always enough
Vc quorum ag: inducers of Vibrio cholerae quorum light production without autoinducers. activation, % at 18.7 µM. 0.16% of 350,000 active. V. cholerae BH1578 lux reporter, luminescence, 6 h; in the data active means activation mostly above about 9.7%, no sharp cut-off
CCHF vOTU inh: blocks the CCHF virus ovarian tumor domain protease | CCHFV vOTU protease, Pep-AMC fluorescence | inhibition, % at 11.5 µM | 0.55% of 370,000 active; in the data active means inhibition above about 30%; further: 0% = vehicle wells with enzyme and 100% = no enzyme wells
An asterisk follows results filed as active; i = inactive; . = not tested or not shown.

SMILES	PrPC surface inh	Yp Topo-I inh	Vc quorum ag	CCHF vOTU inh
CC/C(=N\NC(=O)OC)c1ccc(OC(F)F)cc1	8	3	-1	-6
Cc1ccnc2c1ccc1ccccc12	9	-5	1	-2
CCOc1ccccc1NC(=O)COC(=O)c1cc(C)oc1C	12	-5	.	2
Cc1ccc(-n2c(C)cc(C(=O)Cn3nc(C(=O)O)c4ccccc4c3=O)c2C)cc1	-5	79*	0	14
COc1cc(O)oc1C=Nc1ccc(Cl)cc1	10	-6	26*	6
Clc1ccc(COn2c(-c3ccccc3)nc3ccccc32)cc1	9	59*	3	1
N/C(=N\OC(=O)c1ccccc1Cl)c1cccc([N+](=O)[O-])c1	8	-7	0	4
Cc1ccccc1NCC(=O)c1ccc(Br)cc1	1	176*	-6	5
O=C(CN1CCN(Cc2ccccc2)CC1)N/N=C/c1cccs1	1	-2	i	-2
Cc1cccc(Nc2nc(N)nc(N)c2N=O)c1	-46	-4	i	25
Cc1c(C(=O)N2CCc3ccccc32)oc2ccccc12	2	34	2	4
CCn1c(COc2ccc(C)cc2)nnc1SCC(=O)Nc1cc(OC)ccc1OC	7	5	29*	14
CC(C)C[C@@H](COCc1ccc(Cl)cc1)N1CCN(C(=O)c2ccc(C(F)(F)F)cc2)CCC1=O	-1	.	.	19
COc1cc(-c2nc3ccccn3c2NCc2ccccc2)ccc1SC1CCCCC1	.	15	0	.
O=C(C[C@H]1C/C=C\CC[C@H](Cc2ccc(F)cc2)C(=O)O[C@@H](c2ccccc2)CNC1=O)N[C@@H](CO)Cc1ccccc1	-9	89*	1	15
CCCCCCN1C[C@@H](n2cc(-c3ccc(F)cc3)nn2)[C@H](O)C[C@@H]1c1ccc(OC)cc1	7	65*	0	27
C=CCOc1cccc(C2C(C(=O)c3cc4ccccc4o3)=C(O)C(=O)N2c2cc(C)on2)c1 (stereo not drawn)	18	69*	i	22
COC(=O)C1=C(c2ccc(-c3ccccc3)c(F)c2)C[C@@H]2CC[C@H]1N2C(=O)NCc1ccco1	9	56*	i	2
COc1ccc([C@H]2CC(=O)C[C@@H](CCn3cc(Cc4ccccc4)nn3)O2)cc1	6	.	.	7
CC(C)Oc1ccc(CNC(=O)Cn2c(=O)c3cccn3c3cccnc32)cc1	6	18	0	0
O=C1C=CC2(C=C1)O[C@H](Cc1ccccc1)[C@@H](Cc1ccccc1)O2	89*	40	i	8
Cc1ccc(NC(=O)C2CCCN(S(=O)(=O)c3ccc4c(c3)oc(=O)n4C)C2)nc1 (stereo not drawn)	7	5	0	30*
O=Cc1ccc(-c2ccccc2C(=O)O)o1	0	4	0	12
CCCNC(=O)c1cc2ccccc2c(=O)o1	-5	3	i	7
Cc1cc(C)n(C(=O)c2cc3ccccc3c(=O)o2)n1	-6	-1	17*	6
SMILES	PrPC surface inh	Yp Topo-I inh	Vc quorum ag	CCHF vOTU inh
O=C(CC1CCCCC1)NCC1CCCO1 (stereo not drawn)	-2	6	17*	-7
CCC(=NCCC(c1ccccc1)c1ccccc1)c1c(O)[nH]c(=O)[nH]c1=O	14	66*	0	17
O=C1NC2C(=CC(O)C(O)C2O)c2cc3c(cc21)OCO3 (stereo not drawn)	91*	2	i	5
NS(=O)(=O)c1ccc(CCNCc2ccccc2OCc2ccc(F)cc2)cc1	-13	8	i	-21
COc1ccc(/C(O)=C2/C(=O)C(=O)N(CCCN(C)C)C2c2cccc(Cl)c2)cc1OC (stereo not drawn)	-14	1	0	34*
CC1CCCC=CC2CC(OC(=O)CN(C)C)CC2C(O)C=CC(=O)O1 (stereo not drawn)	90*	7	i	2
CC(C)OC(=O)CSc1nc(C(C)C)nc2ccccc12	3	10	-1	-5
CCOC(=O)N1CCN(S(=O)(=O)c2ccc(C(=O)NNc3nc4c(C)cccc4s3)cc2)CC1	-4	-7	-1	10
CCOc1ccc2nc(-c3ccccc3)nc(SCC(=O)Nc3ncc(C)s3)c2c1	4	-1	i	-6
NC(=O)C1=C(c2ccccc2)c2ccccc2C1=O	9	1	43*	6
COC(=O)C[C@]1(C(=O)OC)CN(C#N)N(c2ccc(Cl)cc2)C12c1ccccc1-c1ccccc12	75*	31	i	23
COc1c(F)c(F)cc2c(=O)c(C(=O)O)cn(C3CC3)c12	-4	2	-1	-11
